In the supplement of paper PMC8285479:
± gives the standard deviation of the averaged measurements. Over roughly 1,900 compounds, “normalised cell viability (NPI; 0 = phenylarsine oxide control, 1 = DMSO control)” has its median near 1; the lowest 2% begin near 0.039. For the sample, the lowest values were picked, then their nearest neighbours and some compounds at random.

Tested on: NCI-H1944
Assay: normalised cell viability (NPI; 0 = phenylarsine oxide control, 1 = DMSO control) (fraction of DMSO control); NCI-H1944 is a non-small cell lung cancer line; higher = more viable cells (less compound toxicity)
Details: 6 days
[1] = glucocorticoid arm: hydrocortisone 2.75 uM co-treatment, compound 1 µM
[2] = glucocorticoid arm: hydrocortisone 2.75 uM co-treatment, compound 5 µM
[3] = glucocorticoid arm: hydrocortisone 2.75 uM pre-treated 2 days and continued, compound 1 µM
[4] = glucocorticoid arm: hydrocortisone 2.75 uM pre-treated 2 days and continued, compound 5 µM
[5] = glucocorticoid arm: vehicle, compound 1 µM
[6] = glucocorticoid arm: vehicle, compound 5 µM
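Also: CTB read-out in 384-well plates, triplicate wells, NPI normalised per plate against 1 µM phenylarsine oxide (0) and 0.1% DMSO (1) controls.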

## CC1(C2CCCC2)Cc2cc(OCC(=O)O)c(Cl)c(Cl)c2C1=O (stereo unspecified)
[1]
  normalised cell viability: 0.983 ± 0.014
[2]
  normalised cell viability: 0.982 ± 0.037
[3]
  normalised cell viability: 0.9883 ± 0.0072
[4]
  normalised cell viability: 0.986 ± 0.084
[5]
  normalised cell viability: 0.998 ± 0.011
[6]
  normalised cell viability: 0.9853 ± 0.0067

## Cc1ccc([N+](=O)[O-])cc1S(=O)(=O)N(C)/N=C/c1cnc2ccc(Br)cn12
[1]
  normalised cell viability: 0.025 ± 0.0023
[2]
  normalised cell viability: 0.0304 ± 0.0032
[3]
  normalised cell viability: 0.0674 ± 0.0086
[4]
  normalised cell viability: 0.0802 ± 0.022
[5]
  normalised cell viability: 0.0104 ± 0.005
[6]
  normalised cell viability: 0.00623 ± 0.0011

## Cc1ccc([N+](=O)[O-])cc1S(=O)(=O)N(C)C
[1]
  normalised cell viability: 1 ± 0.018
[2]
  normalised cell viability: 0.9945 ± 0.0095
[3]
  normalised cell viability: 1 ± 0.011
[4]
  normalised cell viability: 0.978 ± 0.028
[5]
  normalised cell viability: 1.004 ± 0.0094
[6]
  normalised cell viability: 1.007 ± 0.0052

## CCCCC/C=C\C[C@@H](O)/C=C/c1cccc(C[C@@H](O)CCCCO)n1
[1]
  normalised cell viability: 1.005 ± 0.0081
[2]
  normalised cell viability: 1.05 ± 0.04
[3]
  normalised cell viability: 1.01 ± 0.015
[4]
  normalised cell viability: 1.04 ± 0.011
[5]
  normalised cell viability: 1.013 ± 0.0058
[6]
  normalised cell viability: 1.027 ± 0.0058

## OC[C@H]1O[C@@H](n2cnc3c(N[C@H]4CCC[C@@H]4O)ncnc32)[C@H](O)[C@@H]1O
[1]
  normalised cell viability: 1.017 ± 0.0058
[2]
  normalised cell viability: 1.01 ± 0.027
[3]
  normalised cell viability: 1.01 ± 0.01
[4]
  normalised cell viability: 1.01
[5]
  normalised cell viability: 0.993 ± 0.015
[6]
  normalised cell viability: 0.9927 ± 0.0095

## CC[n+]1c(/C=C/C=C2/N(C)c3ccccc3C2(C)C)sc2ccccc21
[1]
  normalised cell viability: 0.467 ± 0.026
[2]
  normalised cell viability: 0.434 ± 0.017
[3]
  normalised cell viability: 0.901 ± 0.032
[4]
  normalised cell viability: 0.798 ± 0.02
[5]
  normalised cell viability: 0.237 ± 0.0069
[6]
  normalised cell viability: 0.112 ± 0.0067

## NC(N)=N[C@@H](CCC(=O)O)C(=O)O [alpha-Guanidinoglutaric acid]
[1]
  normalised cell viability: 1.01 ± 0.01
[2]
  normalised cell viability: 0.983 ± 0.01
[3]
  normalised cell viability: 1.006 ± 0.0063
[4]
  normalised cell viability: 1.01 ± 0.021
[5]
  normalised cell viability: 0.9917 ± 0.0038
[6]
  normalised cell viability: 1.002 ± 0.0072

## CCCCCCCCOc1ccccc1C(=O)Nc1ccc(C(=O)OCC[N+](C)(CC)CC)cc1 [Otilonium Bromide]
[1]
  normalised cell viability: 1.03 ± 0.01
[2]
  normalised cell viability: 1.03 ± 0.026
[3]
  normalised cell viability: 1.01 ± 0.026
[4]
  normalised cell viability: 1.03 ± 0.025
[5]
  normalised cell viability: 1.007 ± 0.0058
[6]
  normalised cell viability: 1.003 ± 0.0058

## COc1cc(C(=O)NC2CCN(C)CC2)ccc1Nc1ncc2c(n1)N(C1CCCC1)CC(F)(F)C(=O)N2C
[1]
  normalised cell viability: 0.354 ± 0.024
[2]
  normalised cell viability: 0.359 ± 0.031
[3]
  normalised cell viability: 0.73 ± 0.022
[4]
  normalised cell viability: 0.7627 ± 0.007
[5]
  normalised cell viability: 0.066 ± 0.0089
[6]
  normalised cell viability: 0.0695 ± 0.004

## CC[C@@H]1C(=O)N(C)c2cnc(Nc3ccc(C(=O)NC4CCN(C)CC4)cc3OC)nc2N1C1CCCC1
[1]
  normalised cell viability: 0.535 ± 0.026
[2]
  normalised cell viability: 0.4 ± 0.057
[3]
  normalised cell viability: 0.797 ± 0.042
[4]
  normalised cell viability: 0.592 ± 0.083
[5]
  normalised cell viability: 0.0889 ± 0.011
[6]
  normalised cell viability: 0.0658 ± 0.0046

## CC[C@@H]1C(=O)N(C)c2cnc(Nc3ccc(C(=O)N[C@H]4CC[C@H](N5CCN(CC6CC6)CC5)CC4)cc3OC)nc2N1C(C)C [BI6727 (Volasertib)]
[1]
  normalised cell viability: 0.346 ± 0.023
[2]
  normalised cell viability: 0.201 ± 0.025
[3]
  normalised cell viability: 0.58 ± 0.017
[4]
  normalised cell viability: 0.213 ± 0.15
[5]
  normalised cell viability: 0.0771 ± 0.019
[6]
  normalised cell viability: 0.0219 ± 0.0034
